Assay outcomes: PubChem BioAssay, National Center for Advancing Translational Sciences (NCATS)
IL1B secr inh: blocks inflammasome-driven IL-1 beta release; AID 743279; THP-1 LPS/ATP IL-1B secretion, AlphaLISA, 16 h; active compounds read low; actives 4.7% (n = 360,000); activity change, % at 57.5 µM; in the data active = activity change below about -50%; inconclusive = mostly about -30% to -49%
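Secreted IL-1B measured by AlphaLISA bead assay after 16 h compound exposure of THP-1 cells; compounds (final up to 57.5 uM) added 1 h before LPS (250 ng/mL) and ATP (1.25 mM) stimulation; lower signal means less secretion.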
TDP1 cell noCPT: qHTS for Inhibitors of human tyrosyl-DNA phosphodiesterase 1 (TDP1): qHTS in cells in absence of CPT. Potency, µM (titrated, usually from 46.2 µM), without a hit: at the top dose activity change, negative = growth inhibition, most hits filed as inhibitors. DT40 Tdp1-/- hTDP1 cells, no CPT, ATP luminescence, 48 h. actives 15% (n = 420,000). AID 686978, 2013; also: potency is read from the fitted curve at half-maximal effect; nearly all actives have a fitted effect of over 55% in size
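Compound effects on proliferation are scored in DT40 Tdp1-/-;hTDP1 cells in the absence of CPT. ATP levels (CellTiter-Glo luminescence) are recorded after a ≥48 hr, 37 °C incubation.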
TDP1 cell CPT: DT40-hTDP1 cell growth loss with CPT | chicken DT40 Tdp1-/-;hTDP1 cells + 20 nM CPT, ATP luminescence, 48 h | Potency, µM (highest dose often 46.2 µM), for inactives: top-dose activity change, negative = growth inhibition, actives largely listed as inhibitors | actives 12% (n = 420,000) | AID 686979; also: potency is read from the fitted curve at half-maximal effect; nearly all actives have a fitted effect of over 55% in size
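Cell growth measured by CellTiter-Glo luminescence after a minimum 48 h, 37 C compound exposure with 20 nM CPT in Tdp1-knockout DT40 cells stably expressing hTDP1, seeded 400/well; qHTS titration format.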
HT1080 IDH1KD tx: HT-1080 IDH1 knockdown cell toxicity (counter line) | HT-1080 IDH1 knockdown viability, ATP luminescence, 48 h | Potency, µM (titrated, usually from 46.1 µM), for the others: top-dose activity, negative = toxicity, usual class: cytotoxic | actives 2% (n = 360,000);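 also: potency is read from the fitted curve at half-maximal effect; 0% = DMSO wells and -100% = cell-free medium wells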
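CellTiter-Glo luminescence after 48 h compound exposure at 37 degrees C of IDH1-knockdown HT-1080 cells in 5% FBS RPMI. %Activity scaled between DMSO wells and cell-free media wells, with curves fitted and assigned curve classes.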
uPA generation: inhibitors of cell surface uPA generation. cell surface uPA generation assay, qHTS. Potency, µM (doses to about 38.3 µM), inactives show top-dose activity change, negative = inhibition, usual class: inhibitors. actives 0.31% (n = 330,000). AID 540303; active = well fitted inhibition curve with a large enough effect; inconclusive = small, poorly fitted or top-dose-only effect; inactive = no such curve, though single readings can be large or run the other way; tested in mouse RAW 264.7 cells; also: potency is read from the fitted curve at half-maximal effect; nearly all actives have a fitted effect of over 55% in size
HT1080NT lethal: kills 2HG-producing HT-1080-NT fibrosarcoma cells | actives 1.6% (n = 360,000) | Potency, µM (highest dose often 46.1 µM), for inactives: at the top dose activity, negative = less viability, usual class: cytotoxic | HT-1080-NT fibrosarcoma viability, CellTiter-Glo ATP luminescence, 48 h;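 also: NT is the 2HG producing partner of a matched IDH1 knockdown line; potency is read from the fitted curve at half-maximal effect; 0% = DMSO-treated cells and -100% = media-only wells without cells; nearly all actives have a fitted effect of over 55% in size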
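Viability of the 2HG-overproducing fibrosarcoma line after 48 hours of compound exposure at 37 degrees C was determined by luminescence with CellTiter-Glo, and concentration-effect curves were then fitted and categorized.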
The depositor's hits bear a star; ? = inconclusive; · = no result given. Most compounds without a hit are left out; they make up all but 19% or so of the library. Unless noted, calls follow the shape of the dose curve; as a rule, active = well fitted curve in the direction sought with a large enough effect; inconclusive = small, poorly fitted or top-dose-only effect, or another doubt; inactive = no such curve, though single readings can be large; an effect the other way counts as inactive or inconclusive. Unless noted, % is scaled to controls: 0 for no effect and ±100 for the full control effect.

SMILES | IL1B secr inh | TDP1 cell noCPT | TDP1 cell CPT | HT1080 IDH1KD tx | uPA generation | HT1080NT lethal
Cc1cccc(C2CC(=O)Oc3c2c(=O)oc2ccccc32)c1 (stereo not given) | · | -3% | -13% | · | · | ·
CN1CCN(Cc2ccccc2Sc2ccccc2)CC1 | -80* | ? | ? | -1% | 2% | -5%
C#CCOCCOCCOCCNc1nc(N2CCN(C(=O)CCCCCCCCCCNC(=O)Cn3cc(C[C@@H](C)O)nn3)CC2)nc(N2CCN(C(=O)CCCCCCCCCCNC(=O)Cn3cc(C[C@@H](C)O)nn3)CC2)n1 | 10 | 9.2µM* | 6.5µM* | ? | ? | ?
COC(=O)C(O)(c1c(C)[nH]c2ccccc12)C(F)(F)F (stereo not given) | 19 | -14% | -8% | -1% | 8% | -4%
Clc1ccc(COC(Cn2ccnc2)c2ccc(Cl)cc2Cl)cc1 (stereo not given) | 0 | 21µM* | 23µM* | 15µM* | ? | ?
Cc1ccc(S(=O)(=O)N2CCCCC2)cc1NC(=O)Nc1ccc(Cl)cc1Cl | -8 | ? | 2.6µM* | 7% | 4% | 7%
O=[N+]([O-])c1ccc(N2CCOCC2)c2ccncc12 | 45 | ? | -28% | -10% | -7% | -13%
COc1ccc(CCNC(=O)C(=O)NCC2OCCN2S(=O)(=O)c2ccc(Cl)cc2)cc1 (stereo not given) | -1 | ? | ? | -2% | -3% | -21%
COC(=O)C1=C(c2ccc(S(C)(=O)=O)cc2)C[C@@H]2CC[C@H]1N2C(=O)NCCS(C)=O (stereo not given in full) | 16 | -8% | 17% | 10% | -7% | 9%
CC(O)CN1CCN(CC(=O)[O-])CCN(CC(=O)[O-])CCN(CC(=O)[O-])CC1.[Gd+3] (stereo not given) | · | -1% | -26% | · | · | ·
C/C(=N\N1CCCCCC1)c1c(O)n(-c2ccccc2C)c(=O)[nH]c1=O | 4 | 0.13µM* | -66% | 2% | 6% | 1%
CCC(C(N)=O)N1CCCC1=O (stereo not given) | · | -18% | ? | · | · | ·
COCCCNC(=O)C[C@H]1C[C@H](C(=O)N2CCCCC2)[C@@]2(CCc3ccccc3)c3[nH]c4cc(-c5ccco5)ccc4c3CCN2C1=O | ? | ? | ? | ? | ? | -22%
C#CCOCCOCCOCCNc1nc(N2CCN(C(=O)CCCCCCCCCCNC(=O)Cn3cc(C[C@@H](C)O)nn3)CC2)nc(N2CCN(C(=O)CCCCCCCCCCNC(=O)[C@H](CCCCN)n3cc(C[C@@H](C)CC)nn3)CC2)n1 | -77* | 21µM* | 16µM* | 21µM* | ? | ?
COc1ccc(CCNC(=O)CCc2c(C)nc3c(-c4ccc(F)cc4)c(C)nn3c2C)cc1OC | · | 12µM* | 8.2µM* | · | · | ·
Cc1cc(C)cc(NC(=O)Cn2c(=O)oc3cc(S(=O)(=O)N4CC(C)CC(C)C4)ccc32)c1 (stereo not given) | -27 | ? | ? | ? | ? | ?
CCc1ccc(NC(=O)c2cccn(Cc3cccc([N+](=O)[O-])c3)c2=O)cc1 | · | 21µM* | -19% | · | · | ·
CC1OC(=O)C(C(C)C)NC(=O)C(C(C)C)OC(=O)C(C(C)C)NC(=O)C(C)OC(=O)C(C(C)C)NC(=O)C(C(C)C)OC(=O)C(C(C)C)NC(=O)C(C)OC(=O)C(C(C)C)NC(=O)C(C(C)C)OC(=O)C(C(C)C)NC1=O (stereo not given) | · | 0.22µM* | 0.18µM* | · | · | ·
COc1cccc(-c2sc3ccccc3c2-c2ccc(OCCN3CCOCC3)cc2)c1 | -16 | ? | ? | -9% | -11% | -19%
O=C(NCCc1ccc(F)cc1)C(=O)NCC(c1cccs1)S(=O)(=O)c1ccc(Cl)cc1 (stereo not given) | · | 12µM* | 15µM* | · | · | ·
O=C(Nc1cc(Cl)cc(Cl)c1)N1Cc2ccccc2-n2nncc2C1 | -20 | ? | ? | 12% | · | -10%
O=c1[nH]c(O)c(N=Nc2cc([N+](=O)[O-])ccc2O)c(=O)[nH]1 | 1 | -27% | -7% | -18% | -4% | -2%
CC(CNC(=O)c1ccc(CSc2nc3ccncc3n2Cc2ccc(F)cc2)cc1)c1ccccc1 (stereo not given) | · | ? | 12% | · | · | ·
Cc1cccc(C(=O)NC(C(=O)Nc2nc(-c3ccccn3)cs2)C(C)C)c1 (stereo not given) | 86 | 12µM* | 13µM* | ? | ? | -28%
COc1ccccc1OCCCn1cc(C(=O)c2ccco2)c2ccccc21 | ? | ? | 18µM* | -8% | -6% | -2%
SMILES | IL1B secr inh | TDP1 cell noCPT | TDP1 cell CPT | HT1080 IDH1KD tx | uPA generation | HT1080NT lethal
c1ccc(CCN2CCCCC2)nc1 | 23 | -8% | 9% | -2% | 1% | -1%
c1ccc(-c2ccc(CN3Cc4ccccc4-n4nncc4C3)cc2)cc1 | 49 | 5.2µM* | 4.6µM* | -19% | · | -15%
Cc1cc([N+](=O)[O-])c2ccccc2[n+]1[O-] | -99* | 0.052µM* | 0.046µM* | 8.2µM* | ? | 6.5µM*
CCN(CC)C(=O)c1ccc(NC(=O)c2cccc(C(F)(F)F)c2)cc1 | ? | ? | -15% | 11% | -1% | 2%
COc1ccc(OC(=O)N(C)C[C@H]2OCc3cnnn3CCCC(=O)N([C@H](C)CO)C[C@H]2C)cc1 | 8 | -3% | 1% | 10% | · | -4%
CC1(CCl)CN1S(=O)(=O)c1ccccc1 (stereo not given) | -28 | ? | 18µM* | ? | -8% | -19%
CNC(C)C#Cc1ccc2oc3cc(C)c(C)cc3c(=O)c2c1 (stereo not given) | -64* | 15µM* | ? | -25% | ? | -19%
COc1ccc(C(c2nnnn2C2CCCC2)N2CCC3(CC2)C(=O)NCN3c2ccccc2)cc1 (stereo not given) | 0 | ? | ? | ? | · | ?
CC(C)c1cccc(C(C)C)c1OC(=O)NC(=O)c1c(F)cccc1F | 4 | -25% | ? | -11% | -16% | ?
CCCCCCCCn1sccc1=O | -107* | 1.2µM* | 0.73µM* | 8.2µM* | ? | 6.5µM*
C[C@H](NC(=O)N1C[C@H]2C[C@@H](C1)c1cccc(=O)n1C2)C(=O)Nc1cccc(F)c1 | -14 | 12% | 4% | 11% | 4% | 8%
Brc1ccc(-[n+]2c(-c3ccccc3)cc(-c3ccccc3)cc2-c2ccccc2)cc1 | -83* | 2.6µM* | 10µM* | 13µM* | ? | 16µM*
CC(=O)OC1CCC2(C)C3CCC4(C)C(OC(C)=O)CCC4C3C(C)C2(O)C1 (stereo not given) | -4 | 15µM* | ? | 11% | 2% | 15%
Cc1cc(Oc2cc(NN3CCCCC3)c([N+](=O)[O-])cc2[N+](=O)[O-])ccc1[N+](=O)[O-] | 0 | ? | ? | -3% | 16% | -4%
O=C(NCCN1CCC2(CC1)C(=O)NCN2c1cccc(F)c1)c1ccc2ccccc2c1 | ? | ? | ? | 21µM* | · | 15µM*
Cc1ccc(-c2cc(C(F)F)n3ncc(C(=O)N4CCc5ccccc5C4)c3n2)cc1 | 0 | 26µM* | ? | 10% | -14% | 6%
CCCCCCC(=O)c1c(O)n(-c2ccccc2OC)c(=O)[nH]c1=O | 15 | ? | ? | -1% | 13% | -1%
Cc1ccc(NCc2cccn2-c2nnc(N3CCC(C(=O)NCc4ccc(OC(C)C)cc4)CC3)s2)cc1 | · | 18µM* | ? | · | · | ·
